Inhibition data for 95 compounds are collected here from PubChem BioAssay AID2732 (Emory University Molecular Libraries Screening Center, 2010).

Screen size: about 220,000 compounds; about 8,200 (3.7%) were called active.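 How the source made its calls: active means compounds that reduced the stress-induced luciferase reporter signal by more than about 70% of percent inhibition (limit read from the data); inactive means the rest.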 The sample as a whole holds a higher share of actives than the screen did.

The nature of the experiment: inhibitors of CHOP promoter induction, primary screen, cell-based, unfolded protein response, luciferase reporter (AID 2732).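 Further: 0% = tunicamycin plus vehicle and 100% = wells without tunicamycin.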 To be noted: CHO-K1 CHOP-promoter luciferase, tunicamycin-induced, 15-18 h; at 10 µM; hits give high values. On the technique in general: Reporter assays use an easily measured gene product as a stand-in for the process of interest.
Consider `Cc1cc(=O)[nH]c(S)c1C#N`, for which the inhibition (usually the drop in the measured response relative to a control, in per cent) is 2.71% (inactive). Next, `O=C1[C@@H]2C(c3cccnc3)=NO[C@@H]2C(=O)N1c1ccc(Cl)cc1Cl`: 19.2% (inactive); `Nc1nnc(SCC(=O)NC2CCCc3ccccc32)s1` (stereo not given): 12.6% (inactive). Turning to `O=C(C[n+]1cc(-c2ccc(Cl)c(Cl)c2)n2c1CCC2)c1cccs1`, the inhibition was -8.35% (inactive). Consider `O=[N+]([O-])c1ccc(N=Cc2c(O)ccc3ccccc23)cc1`, for which the inhibition is 28.1% (inactive). In the case of `Cc1nn(-c2ccccc2)c2sc(C(=O)N(Cc3ccco3)C(C)C(=O)NC(C)(C)C)cc12` (stereo not given), the inhibition was 80.4% (active). For `O=C(Nc1cccnc1)c1cc([N+](=O)[O-])ccc1Cl`, the inhibition was -9.19% (inactive). For `CCCCCCCCCCCCC(NC(C)=O)(C(=O)OCC)C(=O)OCC`, the inhibition was 28.6% (inactive). Regarding `CCn1cc(C(=O)NCc2ccc3c(c2)OCO3)c2cc(OC)c(OC)cc2c1=O`, the inhibition was 33.4% (inactive). For the compound `Cc1ccc(NC(=O)NC(=O)N(C2CCCCC2)S(=O)(=O)c2ccccc2)cc1`, the inhibition is 84% (active). Consider `Cc1c(C(=O)N(Cc2ccccc2)Cc2cccnc2)cnn1-c1ccc(F)cc1`, for which the inhibition is 0% (inactive). As for `CC(=O)c1c(C)[nH]c(C(=O)COC(=O)c2cccc(S(=O)(=O)N(C)c3ccccc3)c2)c1C`, the inhibition is 86.8% (active). Consider `Cc1ccccc1-c1n[nH]c(=S)n1C`, for which the inhibition was -13.1% (inactive). For the compound `Cn1c(CC2Sc3ccccc3NC2=O)nnc1SCC(=O)c1ccc(Cl)cc1` (stereo not given), the inhibition was 11.3% (inactive). `CCNc1nc(NCC)nc(N(C)n2cnnc2)n1`: the inhibition was 2.32% (inactive). For `CCOc1cc(C)c(Cl)cc1S(=O)(=O)n1nnc2ccccc21`, the inhibition is 73.7% (active). With `Cc1cc(=O)oc2cc(OCCC[n+]3ccccc3)ccc12`, the inhibition is 3.91% (inactive). As to `CN(C)S(=O)(=O)c1ccc(C(=O)NCC(C)(C)N2CCOCC2)cc1`, the inhibition was -18.3% (inactive).

On to `COc1ccc2c(c1)c1ncn(Cc3ccccn3)c(=O)c1n2C`, for which the inhibition is 18.8% (inactive). For the compound `COc1ccc(-c2oc3ncn(Cc4ccco4)c(=N)c3c2-c2ccc(OC)cc2)cc1`, the inhibition is -30.9% (inactive). Next, `COCCn1c(SCC(=O)c2[nH]c(C)c(C(C)=O)c2C)nc2ccccc2c1=O`: -9.67% (inactive); `COc1ccc(Cl)cc1C(=O)NNC(=O)c1nc2nc(C)cc(C)n2n1`: 11.4% (inactive). As to `Cc1ccc(S(=O)(=O)NNC(=S)NC(C)(C)C)cc1`, the inhibition was -12.5% (inactive). As to `COc1ccc(OC)c(/C=N/NC(=O)CSc2nnc(C)n2-c2ccccc2)c1`, the inhibition was -5.53% (inactive). For `COc1cc(C(=O)OC(C)C(=O)NCC2CCCCC2)cc(NC(=O)c2ccco2)c1OC` (stereo not given), the inhibition was 101% (active). Turning to `CC(CC(=O)Nc1cc(C(F)(F)F)ccc1Cl)c1ccccc1` (stereo not given), the inhibition is 54.4% (inactive).

Take `Cn1c2c(c(=O)n(C)c1=O)C(c1cccc(F)c1)C(C#N)=C(N)O2` (stereo not given): the inhibition was 6.57% (inactive). In the case of `Cc1ccc(-c2nnc(-c3ccc(NC(=O)c4cccs4)cc3)o2)cc1`, the inhibition is 89% (active).

As to `Cc1noc(C)c1S(=O)(=O)Nc1cc(C(F)(F)F)ccc1N1CCOCC1`, the inhibition is 13.3% (inactive). For `CCOc1ccc(-c2n[nH]c(C)c2-c2ccccn2)c(O)c1`, the inhibition was 9.43% (inactive). Take `CCN1CCC2(CC1)N=C(c1ccc(F)cc1)C(=S)N2C(=O)c1ccc(C)cc1`: the inhibition is 95.4% (active).

Consider `CC1CC2C3CCC4=CC(=O)C=C[C@]4(C)[C@@]3(F)[C@@H](O)C[C@]2(C)[C@@]1(O)C(=O)CO` (stereo not given in full), for which the inhibition was 4.18% (inactive). Regarding `Cc1ccc(-n2[nH]c(C)c(/C=N/N3C(=O)c4cccc5cccc(c45)C3=O)c2=O)cc1`, the inhibition was 36.5% (inactive). Consider `CCOC(=O)c1sc(NC(=O)CSc2nnc(-c3ccco3)o2)c(C(=O)OCC)c1C`, for which the inhibition was 19.2% (inactive). With `COc1ccc(CN(Cc2ccc(OC)cc2)C(=O)c2cccs2)cc1`, the inhibition was -9.17% (inactive). With `CC(C)Cc1nnc(NC(=O)CCC(=O)Nc2ccc3cn[nH]c3c2)s1`, the inhibition was -20.9% (inactive). With `CNCC(O)c1ccc(O)c(O)c1` (stereo not given), the inhibition was -0.79% (inactive).

With `COc1ccc(/C=C/C(=O)Nc2cccnc2)cc1OC`, the inhibition was 2.86% (inactive).

Regarding `C=C(C)COc1ccc(-c2n[nH]c(C)c2-c2ccccc2)c(O)c1`, the inhibition is 112% (active).

As to `C=CCn1c(Oc2ccc(C(=O)OC)cc2)nc2c1c(=O)n(C)c(=O)n2C`, the inhibition is 3.03% (inactive). Take `CCc1cc(C(=O)c2ccc(OC)cc2)c(NC(=O)CN2CCN(C)CC2)s1`: the inhibition is 9.91% (inactive). For the compound `O=C(N/N=C/c1cccc([N+](=O)[O-])c1)c1ccncc1`, the inhibition was 5.76% (inactive).

In the case of `CCOc1ccc(-c2nc(N)ncc2-c2ccccc2OC)c(O)c1`, the inhibition was 16.1% (inactive). On to `Cc1cc(=O)oc2cc(OCC(=O)Nc3nnc(C4CC4)s3)ccc12`, for which the inhibition was 1.52% (inactive). As to `COc1ccc(OCC(=O)Nc2nnc(-c3ccco3)s2)cc1`, the inhibition is 28.2% (inactive).

Turning to `c1ccc(CCN2CN=C(Nc3nc4ccccc4o3)NC2)cc1`, the inhibition is 94.3% (active). For the compound `CCOC(=O)Cn1c2c(c(-c3ccccc3OC)cc1=O)CCCC2`, the inhibition is 77.2% (active). As for `CCNS(=O)(=O)c1ccc(NC(=O)Nc2cccc(C(F)(F)F)c2)cc1`, the inhibition is 87.4% (active).

As for `CS(=O)(=O)c1sc(C(=O)NC(=S)Nc2ccc(OC(F)(F)F)cc2)c2c1C=CCC2`, the inhibition is -21.9% (inactive). Next, `FC(F)(F)c1cc(-c2ccco2)nc(NCc2ccc(Cl)cc2)n1`: 81.4% (active); `CCn1c(/C=C/c2ccc([N+](=O)[O-])o2)nc2ccccc2c1=O`: 5.31% (inactive).

`O=C(Nc1nnc(CCN2CCCCC2)s1)c1cccc(Cl)c1`: the inhibition was 6.02% (inactive). Turning to `O=C(CSc1nnnn1-c1ccc(O)cc1)c1ccc(F)cc1`, the inhibition was 17% (inactive). With `Cc1cc(F)ccc1NC(=O)C(C)n1c2ccccc2c2nc(=O)cc(C)n21` (stereo not given), the inhibition was -2.79% (inactive). In the case of `CC(C)(C)n1cnnc1Sc1ccc([N+](=O)[O-])cn1`, the inhibition was 12.9% (inactive).

As for `CCOc1ccccc1N1CN(Cc2ccccc2)CNC1=S`, the inhibition was 3.01% (inactive). On to `CCNCc1cc2cc(C)ccc2[nH]c1=O`, for which the inhibition is -7.23% (inactive). As to `NC(=O)Cc1ccc2c(c1)[nH]c1ccccc12`, the inhibition is -13.9% (inactive). As for `CCOC(=O)COc1ccc([N+](=O)[O-])cc1`, the figure is 3.34% (inactive); as for `COc1cc(C(=O)N[C@@H](C)C(=O)NCc2ccco2)cc(OC)c1OC`, 0.36% (inactive); as for `CCCc1nc2c(c(=O)c3ccccc3n2C)c(=O)n1-c1cc(C)cc(C)c1`, -14.6% (inactive).

Take `Clc1ccc(C[n+]2cc(-c3ccc(Cl)cc3)n3c2CCC3)cc1`: the inhibition was -2.43% (inactive). Take `Cc1[nH]c2ccccc2c1C(=O)COC(=O)C(C)C`: the inhibition is 9.48% (inactive). As for `CCNc1nc(Oc2ccc(C(=O)OC)cc2)nc(N2CCOCC2)n1`, the figure is -6.61% (inactive); as for `COc1ccc(-c2cc(C3CCN(c4ncccc4[N+](=O)[O-])CC3)[nH]n2)cc1`, 75.9% (active). For `Cc1cc(C)c2cc(CN(Cc3cccs3)Cc3nnnn3CC3CCCO3)c(=O)[nH]c2c1` (stereo not given), the inhibition is 76% (active).

With `Nc1nc(SCc2ccccc2Cl)n[nH]1`, the inhibition is 6.63% (inactive). For the compound `COC(=O)CN1C(C)=Nc2ccc(Br)cc2C1c1ccccc1` (stereo not given), the inhibition is -10.6% (inactive). Take `CN(C)c1ccc(/C=N/N(Cc2ccccc2)c2ccccc2)cc1`: the inhibition is 1.37% (inactive).

For the compound `O=C(Nc1ccc(N2CCN(C(=O)c3ccccc3)CC2)c(Cl)c1)c1ncn[nH]1`, the inhibition is 37.5% (inactive).

As for `OC(c1nc2ccccc2[nH]1)C(O)C(O)C(O)c1nc2ccccc2[nH]1` (stereo not given), the inhibition is 4.88% (inactive). On to `CC(=O)c1ccc(NC(=O)Nc2ccc([N+](=O)[O-])cc2C)cc1`, for which the inhibition is 51.8% (inactive). Turning to `C=CCOc1nc2c(c(=O)n(C)c(=O)n2C)n1Cc1ccc(Cl)cc1Cl`, the inhibition is 93.2% (active). Next, `COc1cc(/C=N/Nc2nc3ccccc3s2)ccc1O`: 3.98% (inactive); `CCOC(=O)CSc1nc(C)c(Oc2ccc(Cl)cc2Cl)c(=O)[nH]1`: 10.4% (inactive). For `O=C(O)c1ccc(/C=N/Nc2nc(N3CCCCC3)nc(N3CCCCC3)n2)cc1`, the inhibition is 5.9% (inactive). As to `COc1ccc2cc1Oc1ccc(cc1)C[C@H]1c3cc(c(OC)cc3CCN1C)Oc1c(O)c(OC)cc3c1[C@H](C2)N(C)CC3`, the inhibition is -41.5% (inactive). Regarding `O=[N+]([O-])c1cccc(C2=NCCS2)c1`, the inhibition is 5.31% (inactive).

As to `Cc1ccc2cc(/C=N/Nc3ccc(C(=O)O)cc3)c(Cl)nc2c1`, the inhibition is -19% (inactive). Turning to `Cc1ccsc1C(=O)OCC(=O)c1cc2ccccc2o1`, the inhibition was 67.4% (inactive).

For the compound `Nc1ccccc1Sc1cc(Cl)nnc1Cl`, the inhibition is 20% (inactive). As for `O=C(NNC(=O)c1cnccc1C(F)(F)F)c1ccc(Cl)cc1`, the figure is -0.67% (inactive); as for `C=CCn1c(SCc2c(C)noc2C)nc2sc3c(c2c1=O)CCC(C)C3` (stereo not given), 25.9% (inactive). `CCOc1ccc2nc(Cl)c(C3CC(c4ccccc4)=NN3C(=O)c3cccs3)cc2c1` (stereo not given): the inhibition is 90.5% (active).

As for `C/C(=N\N)c1c(-c2ccccc2)c2cc(Br)ccc2[nH]c1=O`, the inhibition was -1.78% (inactive).

Turning to `O=c1c2ccccc2nc(CSc2nnnn2-c2ccccc2)n1-c1ccccc1`, the inhibition is 32.4% (inactive). As for `CCCCc1nc(NCc2ccccc2)c(C#N)c2c1CCCC2`, the inhibition is 54.3% (inactive). As for `Cc1nc(NCCN)c(C#N)c2c1COC(C)(C)C2`, the figure is 74.9% (active); as for `Brc1ccc(-c2noc(-c3ccccc3)n2)o1`, 26.1% (inactive). `CCC(=O)Nc1ccc2nc(C)n(Cc3ccccc3Cl)c(=O)c2c1`: the inhibition is -4.28% (inactive). As for `CCOC(=O)c1c(-c2ccc(C)cc2)csc1/N=C(\C)C1=C(O)c2ccccc2C1=O`, the figure is 3.26% (inactive); as for `CSc1ccc(S(=O)(=O)Nc2cccc(F)c2)cc1`, 74.6% (active). In the case of `CCCc1nc2c(c(=O)c3ccccc3n2C)c(=O)n1C1CCCCCC1`, the inhibition was 95.5% (active). As for `COc1c(C=O)c(CCN(C)C(=O)c2ccc(F)cc2)cc2c1OCO2`, the figure is -10.2% (inactive); as for `Cc1cc(C(=O)Cn2cnc3cc([N+](=O)[O-])ccc3c2=O)c(C)n1CC1CCCO1` (stereo not given), -28% (inactive).
